Reference: PubChem BioAssay

Assay: small-molecule binders of probe aInhba, primary screen, biochemical, small-molecule microarray, 635/667 nm fluorescence (AID 1148);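 note: score merges 667nm spot fluorescence with signal-to-noise for antibody binding to printed compounds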
Conditions: higher = more signal

First: C=C(COC)/C(=C/C[C@@H](OC(C)=O)c1cccc(OCCO)c1)c1cc(C(=O)OC)ccc1OC
Second: C=CC[C@]1(C(=O)OC)N=C(c2ccc(OCCCO)cc2)O[C@H]1c1ccccc1CN=[N+]=[N-]
The composite z-score of the first is lower: -0.0221 for the first, 0.0232 for the second.

First: CC(C)(C)OC(=O)CC[C@]1(C(=O)NCCN2CCOCC2)N=C(c2ccc(OCCCO)cc2)O[C@H]1c1ccccc1CN=[N+]=[N-]
Second: C=CC[C@]1(C(N)=O)N=C(c2ccc(OCCCO)cc2)O[C@H]1c1ccccc1CN=[N+]=[N-]
The composite z-score of the first is higher: 0.0386 for the first, -0.0093 for the second.

Compared with CC(=O)NCCCC[C@@H]1NC(=O)[C@@H]2C[C@H](C(=O)NCCCCCCN(C)C)[C@H](c3ccc(O)cc3)N2C1=O, O=C(CS)NCCCCCNC(=O)[C@H]1C[C@H]2C(=O)N3CCC[C@H]3C(=O)N2[C@H]1c1ccc(O)cc1 is lower in composite z-score: 0.982 for the first, -0.024 for the second.

Compared with Cc1ccc(S[C@]2(C(=O)O)CC(=O)N(Cc3ccccc3)[C@@H]2c2ccc(CO)cc2)cc1, CCCNC(=O)[C@@]1(Sc2ccc(C)cc2)CC(=O)N(Cc2ccccc2Cl)[C@@H]1c1ccc(CO)cc1 is higher in composite z-score: -0.154 for the first, 0.0925 for the second.

First: O=C1c2ccccc2[C@](Cc2ccccc2I)(C(=O)NCC(F)(F)F)[C@H](c2ccc(CO)cc2)N1Cc1ccccc1C(F)(F)F
Second: C[C@]1(C(=O)NCc2ccccc2)c2ccccc2C(=O)N(Cc2cc(C(F)(F)F)cc(C(F)(F)F)c2)[C@H]1c1ccc(CO)cc1
The composite z-score of the first is lower: -0.268 for the first, 0.447 for the second.

Compared with O=C1OCCC=C[C@H]2OC34C=CCN(Cc5ccccc5)C(=O)[C@H]3N(CCO)C(=O)[C@@H]4C12 (stereo partly specified), CC(C)N1CC=CC23O[C@@H]4/C=C\CCCOC(=O)C4[C@H]2C(=O)N(CCO)[C@@H]3C1=O (stereo partly specified) is higher in composite z-score: -0.285 for the first, -0.0695 for the second.

First: C=CCNC(=O)[C@H]1[C@@H]2C(=O)O[C@@H](c3ccccc3)[C@@H](c3ccccc3)N2[C@@H](c2ccccc2OCCO)[C@]12C(=O)N(C(=O)OCCOC)c1ccc(C#CCC(C(=O)OC)C(=O)OC)cc12
Second: COCCOC(=O)N1C(=O)[C@@]2(c3cc(C#CCCO)ccc31)[C@H](C(=O)N1CCCCCCC1)[C@H]1C(=O)O[C@H](c3ccccc3)[C@H](c3ccccc3)N1[C@@H]2c1ccc(O)cc1
The composite z-score of the first is lower: 0.225 for the first, 0.74 for the second.

Going from COc1ccc([Si](C)(C)[C@H]2[C@H](CC(=O)N3Cc4ccccc4C[C@H]3CO)O[C@@]3(C(=O)N(Cc4cccc(N5CCOC5=O)c4)c4ccccc43)[C@@H]2C)cc1 to COc1ccc([Si](C)(C)[C@H]2[C@H](CCO)O[C@@]3(C(=O)N(Cc4ccc(N5CCCCC5=O)cc4)c4ccccc43)[C@@H]2C)cc1, the composite z-score falls from 0.0086 to -0.128.

First: CC(C)CN1C(=O)[C@@]2(Cc3ccccc31)c1ccccc1C(=O)N(C1CCCCC1)[C@H]2c1ccc(CO)cc1
Second: O=C1c2ccccc2[C@](Cc2ccccc2I)(C(=O)O)[C@H](c2ccc(CO)cc2)N1C1CCCCC1
The composite z-score of the first is lower: -0.208 for the first, 0.0676 for the second.

First: COc1cccc([C@@H]2[C@@H](C)CC[C@H]3C(=O)N4[C@H](c5cccc(OC)c5)[C@@H](C)CC[C@H]4C(=O)N23)c1
Second: CC(=O)Nc1ccc([C@H]2[C@H](C)CC[C@H]3C(=O)N4[C@@H](CC[C@@H](C)[C@@H]4c4ccc(NC(C)=O)cc4)C(=O)N32)cc1
The composite z-score of the first is higher: 0.054 for the first, 0.0275 for the second.

Going from CO[C@H]1COC(=O)[C@H](Cc2ccccc2)NC(=O)CC=C[C@@H](C)[C@H](OC)COC(=O)CC=C[C@@H]1C to CO[C@H]1COC(=O)CC=C[C@@H](C)COC(=O)[C@@H](C)NC(=O)CC=C[C@@H]1C, the composite z-score falls from -0.0954 to -0.218.

Going from CO[C@H]1COC(=O)[C@@H](OCc2ccccc2)C=C[C@H](C)[C@@H](OC)COC(=O)[C@H](OCc2ccccc2)C=C[C@@H]1C to CC(C)[Si]1(C(C)C)O[C@@H](c2ccccc2)c2cc(C3CC3)nc(-c3ccc(Oc4ccccc4)cc3)c21, the composite z-score rises from -0.0695 to -0.0082.

Compared with O=C1O[C@@H](c2ccccc2)[C@@H](c2ccccc2)N2[C@@H](c3ccc(O)cc3)[C@]3(C(=O)Nc4ccccc43)[C@@H](C(=O)N3CCN(c4ncccn4)CC3)[C@H]12, O=C1O[C@@H](c2ccccc2)[C@@H](c2ccccc2)N2[C@@H](c3ccc(O)cc3)[C@]3(C(=O)Nc4ccc(C#CC5(O)CCCCCC5)cc43)[C@@H](C(=O)Nc3nc4ccccc4s3)[C@H]12 is lower in composite z-score: -0.178 for the first, -0.438 for the second.

Compared with C=CCOC(=O)[C@@H]1[C@H]2C(=O)O[C@H](c3ccccc3)[C@H](c3ccccc3)N2[C@H](c2ccc(OCCOC(=O)[C@H]3C[C@H]4C(=O)N5CCC[C@H]5C(=O)N4[C@H]3c3ccc(O)cc3)cc2)[C@@]12C(=O)Nc1ccccc12, COc1cc2c(cc1OC)CN(C(=O)[C@@H]1[C@H]3C(=O)O[C@H](c4ccccc4)[C@H](c4ccccc4)N3[C@H](c3ccccc3OCCO)[C@@]13C(=O)Nc1ccccc13)CC2 is lower in composite z-score: 1.03 for the first, 0.387 for the second.

Going from C=CCN1C(=O)[C@@]2(O[C@@H](CCn3cc([C@H](O)c4ccccc4)nn3)[C@H]([Si](C)(C)c3ccc(OC)cc3)[C@H]2C)c2cc(N3CCOC3=O)ccc21 to O=C(NCC(O)CO)[C@]1(Cc2ccccc2)N=C(c2ccc(OCCCO)cc2)O[C@@H]1c1ccccc1 (stereo partly specified), the composite z-score rises from -0.157 to 0.633.

Compared with CCCC/C=C/[C@H]([C@@H](O)Cc1ccccc1)N(CC#Cc1ccccc1)Cc1ccccc1Br, [N-]=[N+]=NCc1ccccc1C[C@@]1(C(=O)N2CCOCC2)N=C(c2ccc(OCCCO)cc2)O[C@@H]1c1ccccc1N=[N+]=[N-] is higher in composite z-score: -0.302 for the first, 0.421 for the second.

Compared with CCOC(=O)[C@H]1C/C=C/C[C@H](C(=O)OCC)C(=O)O[C@H]2[C@@H](OC)O[C@H](CO)[C@@H](OC(=O)Nc3ccc(Br)cc3)[C@@H]2OC1=O, CO[C@]12C=C(Br)[C@@H](C[C@@H]1c1ccccc1)[C@@]1(CO1)C2=O is higher in composite z-score: -0.121 for the first, -0.0221 for the second.

Going from COC(=O)c1c(CC[C@@H](CO)NC(=O)N[C@H](Cn2cc(-c3cncn3C)nn2)C(C)C)oc(C(C)=O)c1C(=O)OC to COc1cccc([C@H]2N[C@H](C(=O)O)CC[C@@H]2C)c1, the composite z-score rises from -0.282 to -0.111.
